About 79,000 compounds went through this panel and 15% of them were active in at least one assay; those are over-represented in the sample as a whole. Values without a mark were called inactive. Active and inactive are the calls of the source. Rule as the data show it: active = growth inhibition above about 70%; inactive = the rest.
Test: NCI Yeast Anticancer Drug Screen. Data for the sgs1 mgt1 strain (AID 161);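 also: 0% = growth of cultures given vehicle only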
Conditions: S. cerevisiae sgs1 mgt1 strain, at 50.0 µM, hits give high values
How it was run: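 Mutant yeast exposed to compound; growth scored against vehicle-only wells.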

Compound | growth inhibition
Cc1ccccc1Sc1ccccc1[N+](=O)[O-] | 26.1%
Nc1nc(-c2ccc3c(c2)Sc2ccccc2O3)cs1 | 91.3% (active)
CC(C)(C)C1CCC2c3c([nH]c4ccccc34)C3C(=O)N(c4ccc(C(=O)O)cc4)C(=O)C3C2C1 (stereo not given) | 98.5% (active)
CCC[CH2][Sn]([CH2]CCC)([O]N(C)C(=O)c1ccc(Br)cc1)[O]N(C)C(=O)c1ccc(Br)cc1 | 92.8% (active)
COC(=O)c1ccc([N+](=O)[O-])o1 | 76.8% (active)
O=C(OC1=C(Br)C(=O)c2ccccc2C1=O)c1ccccc1 | 66.3%
O=C(O)C/C(=C\c1ccco1)C(=O)O | -30.6%
N#C/C(=C/c1ccc([N+](=O)[O-])o1)c1ccccc1 | 27.9%
CCN(CC)CCOc1ccc(C=C2c3ccccc3-c3ccccc32)cc1 | 99.3% (active)
Nc1ncnc(N2CCOCC2)c1N | 0.95%
Cc1cc(Cl)ccc1N1C(=O)C(=O)C(c2nc3ccccc3o2)C(=O)C1=O | 88.8% (active)
Cc1nc2c(Cl)nc(Cl)nc2s1 | 98.7% (active)
CC1=NOC(=O)/C1=C/c1ccc(Cl)c(Cl)c1 | 52.5%
CN(CCC(=O)/C(=C\c1ccc(Cl)cc1)c1ccccc1)Cc1ccccc1 | 98.2% (active)
C(=N\N=C\c1ccc2c(c1)OCO2)/c1ccc2c(c1)OCO2 | -3.7%
Clc1ccc(CSc2ncnc3c2ncn3C2CCCCO2)cc1 (stereo not given) | 97.5% (active)
CC(=O)OC/C=C/CCCOC(C)=O | 84% (active)
CCCCCCCCCCOC(=O)c1cccnc1 | 30.6%
Cc1ccc2c(c1)C1(SCC(=O)N1c1ccc(Cl)cc1)C(=O)N2 (stereo not given) | 77.8% (active)
Oc1ccc(C2CCc3ccccc32)cc1 (stereo not given) | 99.1% (active)

Compound | growth inhibition
[O-][N+]1=C2CCC/C(=N/O)C2(O)C2CCCCC21N1CCOCC1 (stereo not given) | -2.1%
CCCCN(c1ccccc1)c1ncnc2c1ncn2C | 89% (active)
Cc1cc(C)nc(/C=C/c2ccccc2)c1 | 98.6% (active)
CCCCN(C)N=Nc1c(C(N)=O)n[nH]c1C(C)C | 29.4%
O=C1C(Cl)=C(Cl)C(=O)C2=C1CC(Cl)C(Cl)C2 (stereo not given) | 99.5% (active)
O=C1Oc2ccccc2C(=O)/C1=C/N1C(=O)/C(=C/c2ccc3c(c2)OCO3)SC1=S | 80.2% (active)
O=C(/C=C/c1ccc(O)cc1)c1cc(Cl)ccc1O | 92.4% (active)
CCCC(C(=O)OCCNC1CCCCC1)c1ccccc1 (stereo not given) | 63.3%
c1ccc2cc3c(cc2c1)Nc1c2ccccc2nc2cccc-3c12 | 79.4% (active)
CCCC1CCCC1(CC(=O)c1ccccc1)C(=O)O (stereo not given) | 81.7% (active)
COc1ccc(CCN2C(=O)C(=O)N(C3CCCCC3)C2=O)cc1OC | 26.9%
COC(C(=O)O)c1ccccc1 (stereo not given) | 74.8% (active)
CCCCCCCCC(=O)NCCCNCCCNC(=O)CCCCCCCC | 66.3%
C[Si](C)(CCC(=O)O)O[Si](C)(C)CCC(=O)O | 99.5% (active)
Cc1c2cc[n+](C)cc2c(C)c2c1[nH]c1ccc(Cl)cc12 | 93% (active)
O=[N+]([O-])c1ccc(C2=Nn3c(nnc3-c3ccc(Cl)cc3)SC2)o1 | 62.1%
CCCCCCCCCCN(CCCCCCCCCC)CC(O)c1cc(-c2ccccc2)nc2ccccc12 (stereo not given) | 38.8%
O=C(c1ccccc1)C(c1ccccc1)C1(O)C(=O)Nc2c(Cl)cc(Cl)cc21 (stereo not given) | 92% (active)
COC(=S)S | -11.4%
CC/C(=C(\CC)c1ccc(O)c(CN(CC)CC)c1)c1ccc(OC)cc1 | 99.6% (active)

Test: NCI Yeast Anticancer Drug Screen. Data for the cln2 rad14 strain (AID 165);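 also: 0% = growth equal to vehicle treated cultures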
Conditions: S. cerevisiae cln2 rad14 strain, at 5.0 µM (retest, dose inferred, filed as 0.5), hits give high values
How it was run: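 Compounds are applied to the cln2 rad14 yeast strain, and growth is then compared with that of vehicle-treated cultures to give inhibition.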

Compound | growth inhibition
Cc1ccccc1Sc1ccccc1[N+](=O)[O-] | 5%
Nc1nc(-c2ccc3c(c2)Sc2ccccc2O3)cs1 | 7%
CC(C)(C)C1CCC2c3c([nH]c4ccccc34)C3C(=O)N(c4ccc(C(=O)O)cc4)C(=O)C3C2C1 (stereo not given) | 89% (active)
CCC[CH2][Sn]([CH2]CCC)([O]N(C)C(=O)c1ccc(Br)cc1)[O]N(C)C(=O)c1ccc(Br)cc1 | 27%
COC(=O)c1ccc([N+](=O)[O-])o1 | -5%
O=C(OC1=C(Br)C(=O)c2ccccc2C1=O)c1ccccc1 | 4%
O=C(O)C/C(=C\c1ccco1)C(=O)O | -1%
N#C/C(=C/c1ccc([N+](=O)[O-])o1)c1ccccc1 | 12%
CCN(CC)CCOc1ccc(C=C2c3ccccc3-c3ccccc32)cc1 | 99% (active)
Nc1ncnc(N2CCOCC2)c1N | -7%
Cc1cc(Cl)ccc1N1C(=O)C(=O)C(c2nc3ccccc3o2)C(=O)C1=O | 31%
Cc1nc2c(Cl)nc(Cl)nc2s1 | -8%
CC1=NOC(=O)/C1=C/c1ccc(Cl)c(Cl)c1 | 8%
CN(CCC(=O)/C(=C\c1ccc(Cl)cc1)c1ccccc1)Cc1ccccc1 | 98% (active)
C(=N\N=C\c1ccc2c(c1)OCO2)/c1ccc2c(c1)OCO2 | -32%
Clc1ccc(CSc2ncnc3c2ncn3C2CCCCO2)cc1 (stereo not given) | -20%
CC(=O)OC/C=C/CCCOC(C)=O | 38%
CCCCCCCCCCOC(=O)c1cccnc1 | 3%
Cc1ccc2c(c1)C1(SCC(=O)N1c1ccc(Cl)cc1)C(=O)N2 (stereo not given) | -1%
Oc1ccc(C2CCc3ccccc32)cc1 (stereo not given) | -11%

Compound | growth inhibition
[O-][N+]1=C2CCC/C(=N/O)C2(O)C2CCCCC21N1CCOCC1 (stereo not given) | 23%
CCCCN(c1ccccc1)c1ncnc2c1ncn2C | 0%
Cc1cc(C)nc(/C=C/c2ccccc2)c1 | -1%
CCCCN(C)N=Nc1c(C(N)=O)n[nH]c1C(C)C | -3%
O=C1C(Cl)=C(Cl)C(=O)C2=C1CC(Cl)C(Cl)C2 (stereo not given) | 37%
O=C1Oc2ccccc2C(=O)/C1=C/N1C(=O)/C(=C/c2ccc3c(c2)OCO3)SC1=S | -13%
O=C(/C=C/c1ccc(O)cc1)c1cc(Cl)ccc1O | -4%
CCCC(C(=O)OCCNC1CCCCC1)c1ccccc1 (stereo not given) | -38%
c1ccc2cc3c(cc2c1)Nc1c2ccccc2nc2cccc-3c12 | 25%
CCCC1CCCC1(CC(=O)c1ccccc1)C(=O)O (stereo not given) | 24%
COc1ccc(CCN2C(=O)C(=O)N(C3CCCCC3)C2=O)cc1OC | -2%
COC(C(=O)O)c1ccccc1 (stereo not given) | 1%
CCCCCCCCC(=O)NCCCNCCCNC(=O)CCCCCCCC | -22%
C[Si](C)(CCC(=O)O)O[Si](C)(C)CCC(=O)O | -1%
Cc1c2cc[n+](C)cc2c(C)c2c1[nH]c1ccc(Cl)cc12 | 35%
O=[N+]([O-])c1ccc(C2=Nn3c(nnc3-c3ccc(Cl)cc3)SC2)o1 | -2%
CCCCCCCCCCN(CCCCCCCCCC)CC(O)c1cc(-c2ccccc2)nc2ccccc12 (stereo not given) | 0%
O=C(c1ccccc1)C(c1ccccc1)C1(O)C(=O)Nc2c(Cl)cc(Cl)cc21 (stereo not given) | -6%
COC(=S)S | -4%
CC/C(=C(\CC)c1ccc(O)c(CN(CC)CC)c1)c1ccc(OC)cc1 | -1%

— PubChem BioAssay (NCI)
